Screening data (PubChem BioAssay)
D1 antagonist = blocks dopamine activation of the human D1 receptor; P21728; HEK293 TREx D1 cells, calcium flux, dopamine EC80; hits give low values; activity change, negative = inhibition, % at 10 µM; 3.2% of 360,000 active; in the data active means activity change below about -30%; further: on the % scale 0 is the no-effect control and ±100 the full control effect
Target sequence (P21728 whole entry, looked up): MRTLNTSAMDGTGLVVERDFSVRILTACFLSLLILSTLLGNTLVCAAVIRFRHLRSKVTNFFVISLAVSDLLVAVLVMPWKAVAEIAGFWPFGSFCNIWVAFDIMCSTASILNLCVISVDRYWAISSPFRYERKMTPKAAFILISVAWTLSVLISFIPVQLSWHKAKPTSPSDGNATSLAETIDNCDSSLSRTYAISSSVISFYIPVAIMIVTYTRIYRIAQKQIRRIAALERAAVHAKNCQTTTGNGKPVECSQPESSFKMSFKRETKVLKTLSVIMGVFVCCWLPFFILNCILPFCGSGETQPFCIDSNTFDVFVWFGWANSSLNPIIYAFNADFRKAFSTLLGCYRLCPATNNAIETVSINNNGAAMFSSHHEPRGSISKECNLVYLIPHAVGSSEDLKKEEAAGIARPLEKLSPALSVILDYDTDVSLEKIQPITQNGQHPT
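Calcium flux readout: force-coupled, inducible Hek293 Trex D1 line, cells induced overnight at 30 C with tetracycline, dye-loaded 30–90 min at RT. Antagonism scored against EC80 dopamine challenge given 180 s after compound.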
D1 potentiator = enhances dopamine response at the human D1 receptor | P21728 | 0.036% of 360,000 active | HEK293 TREx D1 cells, calcium flux, dopamine EC20 potentiation | potentiation, % at 10 µM; in the data active means potentiation above about 30%; further: 0% is about no effect
D3 ag = agonists of human D3 dopamine receptor; P35462; D3R DiscoveRx beta-arrestin cells, luminescence, 90 min; max activation, %; 0.58% of 410,000 active; AID 652048; in the data active means max activation above about 30%; further: 0% is about no effect
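Cells at 1500/well, incubated overnight, then treated with pinned compounds (dopamine as control) for 90 min at 37 degrees C. DiscoveRx reagent added for 30 - 60 minutes at room temperature; luminescence read.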
D1 ag = agonists of human D1 dopamine receptor; P21728; HEK293 T-REx D1 cells, calcium flux, agonist mode; activation, % at 2 µM; 1% of 360,000 active; in the data active means activation above about 30%; further: 0% is about no effect
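Tetracycline-induced HEK293 TREx D1 cells, force-coupled to calcium signalling, were dye-loaded with a no-wash calcium kit. Compound was pin-added after a 10 s baseline. Fluorescence was read kinetically at 1 cycle/s for 180 s, with calcium rises flagged as agonism.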
D3 antag = antagonists of human D3 dopamine receptor | max response, negative = inhibition, % | D3R cells, DiscoveRx beta-arrestin luminescence, antagonist mode; hits give low values | 2.5% of 360,000 active | P35462; in the data active means max response below about -50%; inconclusive means no clear call, values can overlap the other calls; further: on the % scale 0 is the no-effect control and ±100 the full control effect
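Cells expressing the human receptor were seeded at 1500 cells/well, incubated overnight at 37 degrees C in 5% CO2, then exposed to library compounds with dopamine controls for 90 minutes at 37 degrees C before luminescent detection.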
Numbers without * were called inactive; ? = inconclusive; / = no result given. Rows were chosen to be rich in hits. Some 6% of all compounds tested hit in one or more screens of this group.

SMILES	D1 antagonist	D1 potentiator	D3 ag	D1 ag	D3 antag
COc1ccc(Cn2nnnc2C(c2ccccc2)N2CCN(C3CCCC3)CC2)cc1 (stereo not drawn)	-6	-3	-10	30	-27
COc1ccc(CCNC(=O)CSc2nc3ncccc3[nH]2)c(OC)c1	22	-2	-2	0	6
CC(C)(C)OC(=O)NCc1ccc(NC(=O)c2nc[nH]c2C(=O)N[C@@H](Cc2ccccc2)C(=O)OCc2ccccc2)cc1	5	7	31*	5	32
O=C(Nc1ccc(Oc2cccnc2)cc1)c1ccccc1F	-42*	-10	0	13	-2
CCOC(=O)CC(NCc1ccc(OC)c(OCC)c1)c1ccc(C)cc1 (stereo not drawn)	-7	6	-14	25	-51*
N#CCCN(Cc1cccnc1)S(=O)(=O)c1ccc2ccccc2c1	-37*	0	-2	0	-10
O=C(O)C1CCN(c2ccc(S(=O)(=O)N3CCCCC3)cc2[N+](=O)[O-])CC1	5	-4	-4	3	-12
CC(=O)c1c(O)cc(O)cc1CC(=O)O	-58*	-4	6	1	14
CC1CCN(C(=O)CSc2nnc(NC(=O)Nc3ccccc3)s2)CC1	/	2	7	-3	/
CN(C)[C@@H]1C(=O)C(C(=O)NCN2CCCC2)=C(O)[C@@]2(O)C(=O)C3=C(O)c4c(O)cccc4[C@@](C)(O)C3C[C@@H]12 (stereo partly drawn)	/	/	-26	/	/
O=C1CC(c2cccc(O)c2)c2c(nc(SCc3ccccc3F)[nH]c2=O)N1 (stereo not drawn)	-11	2	-17	19	/
Cc1cc(Cl)ccc1C(=O)C1CCCN(C(=O)c2cncs2)C1 (stereo not drawn)	-3	-5	4	6	16
COc1cc(OC)cc(C(=O)Nc2ccc3nc(N4CCCCC4)cc(C)c3c2)c1	-46*	5	6	-1	/
Cc1occc1C(=O)N/N=C/c1cnn(C)c1C	-40*	-13	-1	1	13
O=C(/C=C/c1cccs1)Nc1nc(-c2ccccc2)cs1	-36*	-10	-18	1	34
Cn1ccc2c(N(Cc3ccccc3)Cc3ccccc3)cc3c(c21)C1CCC3C1 (stereo not drawn)	/	/	-10	/	-56*
COc1ccc(CCNC(=O)Nc2cccc([N+](=O)[O-])c2)cc1	-34*	-6	-14	15	-20
Cc1cc(C)cc(NC(=O)N2CCN(S(C)(=O)=O)CC2)c1	/	-4	8	-1	13
COc1ccc(CNC(=O)CSc2ncc3c(n2)-c2cc(Cl)ccc2N(Cc2ccccc2)S3(=O)=O)cc1OC	14	-3	-2	2	/
Cc1oc2cc3oc(=O)c(CCC(=O)N[C@H](C(=O)O)C(C)C)c(C)c3cc2c1C	-1	2	-1	2	-16
COC(=O)c1c(-c2ccc(Cl)cc2)noc1N1CCN(c2ccccc2OC)CC1	-31*	0	28	1	/
O=C(NCC1CCCO1)C1CCCN(S(=O)(=O)c2ccc(F)cc2)C1 (stereo not drawn)	3	0	0	3	-11
N=c1n(CCN2CCCCC2)c2ccccc2n1CC(O)c1cccc(Br)c1 (stereo not drawn)	6	-1	-20	8	-15
O=C(NNC(=O)c1cccc(Br)c1)Nc1ccc(Cl)cc1	-37*	-6	-16	1	-67*
CCOc1ccc(OCC(O)CNC2CCN(Cc3ccccc3)CC2)cc1 (stereo not drawn)	1	2	-5	22	?
SMILES	D1 antagonist	D1 potentiator	D3 ag	D1 ag	D3 antag
COc1ccc(Cl)cc1NC(=O)c1ccccc1C	-44*	-18	-10	1	-2
COc1cccc(COC(=O)C2CCN(C(=O)c3ccc(F)cc3)CC2)c1OC	-45*	-11	2	19	12
CCS(=O)(=O)N1CCN(Cc2c[nH]c3ccccc23)CC1	-16	-1	-5	3	-17
Cc1c2cnn(CC(=O)NC(C)C)c(=O)c2c(C)n1Cc1ccccc1Cl	-31*	-2	-5	2	/
OC(CN1CCC(Cc2ccccc2)CC1)c1ccccc1 (stereo not drawn)	-7	-7	-13	17	-88*
CC1CCCN(CCCOc2ccc(Br)cc2Cl)C1 (stereo not drawn)	-6	-9	-12	11	-77*
Cc1oc2c(c1C(=O)NCc1cccnc1)C(=O)c1ccccc1C2=O	-3	-8	-7	0	-72*
CCOc1ccc(NC(=O)c2ccc(CN3CCc4ccccc4C3)cc2)cc1	11	-2	-22	2	?
Cc1nn(-c2ccccc2)c2sc(C(=O)Nc3ccc(Cl)cc3Cl)cc12	-83*	3	5	-1	/
CCc1cccc2cc3c(N)c(C(=O)Nc4ccc(S(=O)(=O)N5CCCC5)cc4)sc3nc12	12	0	-9	60*	0
